Compound activity: PubChem BioAssay, several laboratories
PAFAH1B3 FP inh: inhibitors of human PAFAH1B3; inhibition, % at 3.39 µM; AID 492972; 340,000 compounds, 0.28% hits; recombinant PAFAH1B3, FP-rhodamine probe, fluorescence polarization; Q15102;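 active = inhibition above the screen-wide average of all tested compounds plus 3 SD, cut at about 25% in these data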
Target sequence (Q15102 whole entry, looked up): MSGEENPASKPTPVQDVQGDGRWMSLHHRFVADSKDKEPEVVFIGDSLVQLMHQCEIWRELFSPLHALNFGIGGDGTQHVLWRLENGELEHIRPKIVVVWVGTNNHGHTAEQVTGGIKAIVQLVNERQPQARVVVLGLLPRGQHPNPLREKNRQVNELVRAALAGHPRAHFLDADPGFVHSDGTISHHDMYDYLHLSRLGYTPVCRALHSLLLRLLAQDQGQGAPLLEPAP
DAGLB inhibitor: blocks human DAGLB lipase activity; Q8NCG7; HEK293T DAGLB membrane lysate, EnzChek fluorogenic substrate; inhibition, % at 5.17 µM; 340,000 compounds, 0.059% hits; AID 504411; in the data active = inhibition above about 34%
pPAFAH FP inh: pPAFAH (human) enzyme inhibition; inhibition, % at 3.39 µM; recombinant pPAFAH, FP-rhodamine probe fluorescence polarization; AID 463082; 330,000 compounds, 1.5% hits; Q13093;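 active = inhibition above the mean inhibition across the screen plus 3 SD, cut at about 25% in these data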;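 also: inhibitors block binding of the rhodamine activity-based probe so polarization drops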
PAFAH2 FP inh: PAFAH2 (human) inhibition. Q99487. recombinant PAFAH2, FP-rhodamine activity probe, fluorescence polarization. inhibition, % at 3.39 µM. 340,000 compounds, 0.99% hits. AID 492956;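 active = inhibition above the mean over all tested compounds plus 3 SD, cut at about 30% in these data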;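 also: inhibitors block probe labeling of enzyme so polarization drops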
ATG4B inhibitor: blocks human ATG4B protease cleavage of LC3 substrate; Q9Y4P1; ATG4B cleavage of LC3-PLA2, NBD-HPC fluorescence, 1 h; inhibition, % at 8.33 µM; 340,000 compounds, 0.51% hits; in the data active = inhibition above about 40%
PAFAH1B2 inh: PAFAH1B2 (human) inhibition; recombinant PAFAH1B2, FP-rhodamine activity probe, fluorescence polarization; inhibition, % at 3.39 µM; 340,000 compounds, 1.2% hits; AID 492953;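 active = inhibition above the mean of all tested compounds plus 3 SD, cut at about 24% in these data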
Target sequence (P68402 whole entry, looked up): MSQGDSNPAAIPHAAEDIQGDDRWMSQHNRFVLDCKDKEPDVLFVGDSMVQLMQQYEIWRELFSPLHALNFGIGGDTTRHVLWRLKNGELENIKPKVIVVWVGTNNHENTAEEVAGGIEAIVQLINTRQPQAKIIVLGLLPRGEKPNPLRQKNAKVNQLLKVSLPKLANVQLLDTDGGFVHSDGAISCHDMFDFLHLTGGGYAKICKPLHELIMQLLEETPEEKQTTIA
Large screens that a line does not name were inactive. Hits are enriched below; roughly 3% of the tested compounds scored in any of these assays.

Oc1ccc(NCc2ccccc2OCc2ccccc2F)cc1	pPAFAH FP inh 31.4
NC(=S)n1[nH]c(-c2ccc([N+](=O)[O-])cc2)c(N=Nc2ccc(O)cc2)c1=O	pPAFAH FP inh 31.9
COC(=O)c1ccc2c(=O)n(CCCCCC(=O)N3CCN(c4ccccc4)CC3)c(=O)[nH]c2c1	none
Cc1ccc(-n2c(-c3ccc(Cl)cc3)n[nH]c2=S)c(C)c1	PAFAH1B2 inh 28.6
O=C(CSc1ccccc1)NCCCc1ccccc1	none
CCc1cc(=O)[nH]c(SCc2ccc(C)cc2)n1	none
Cc1onc(-c2c(Cl)cccc2Cl)c1C(=O)Nc1nccs1	none
CCN1C(=O)/C(=C/C=C2\N(CC)c3cc(S(=O)(=O)N(C)C)ccc3N2c2ccccc2)SC1=S	PAFAH1B3 FP inh active, PAFAH1B2 inh 151.4
Cc1ccc(NCc2ccccc2OCc2ccccc2F)cc1	none
O=C(CCNS(=O)(=O)c1ccccc1)OCc1nnc(-c2ccccc2)o1	pPAFAH FP inh 29.6
Oc1ccc(N=Nc2ccc3c(c2)OCCO3)c2cccnc12	pPAFAH FP inh 32.9
CCOC(=O)CSc1nnc(Cc2ccccc2)n1-c1ccc(C)cc1	pPAFAH FP inh 32
S=c1[nH]nc(-c2ccccc2Br)n1Cc1ccccc1	PAFAH1B2 inh 29
Cc1ccc(S(=O)(=O)NN2C(=O)/C(=C/c3cccn3C)SC2=S)cc1	pPAFAH FP inh 61 (no result: PAFAH1B3 FP inh, DAGLB inhibitor, PAFAH2 FP inh, ATG4B inhibitor, PAFAH1B2 inh)
Cc1ccc2c(c1)C=CC(C)N2C(=O)c1ccccc1 (stereo not drawn)	PAFAH1B2 inh 31.7
O=C(CCCCCBr)N1CCC(CC2CC(c3ccc(Cl)cc3)=NO2)(C(=O)NCC2CCCCC2)CC1 (stereo not drawn)	none
O=C(Nc1ccccc1)/C(=C/c1ccccc1)c1ccccc1	none
Cc1ccc(C(=O)N2CCN(c3ccc(C(F)(F)F)cn3)CC2)o1	none
FC(F)(F)c1cccc(Cc2noc(CN(Cc3ccccn3)CC3CCCO3)n2)c1 (stereo not drawn)	pPAFAH FP inh 33
O=C(NCCc1ccc(Cl)cc1)C1CCC(=O)N1Cc1ccc(F)cc1 (stereo not drawn)	PAFAH1B2 inh 28
CC1CN(C(=O)c2cc(S(=O)(=O)N3CCCCC3)ccc2Cl)CC(C)O1 (stereo not drawn)	none
O=c1[nH]c2c(s1)C(c1ccco1)C1C3CCC(C3)C1S2 (stereo not drawn)	PAFAH1B2 inh 57
COc1ccc(Nc2nc(-c3sc(C)nc3C)cs2)c(OC)c1	pPAFAH FP inh 26.6
CS(=O)(=O)c1nc(-c2ccc(F)cc2)cc(C(F)(F)F)n1	none (no result: pPAFAH FP inh)
CCC(C)[C@H]1CNC(=S)N1CCc1cc(C(F)(F)F)cc(C(F)(F)F)c1 (stereo partly drawn)	pPAFAH FP inh 27
Nc1c(C(=O)OCC(=O)Nc2cccc([N+](=O)[O-])c2)[nH]c(=O)[nH]c1=O	pPAFAH FP inh 25.3
COc1ccccc1N1CCN(CCN2C(=O)CC(=C3c4ccccc4-c4ccccc43)C2=O)CC1	pPAFAH FP inh 29.0 (no result: PAFAH1B3 FP inh, DAGLB inhibitor, PAFAH2 FP inh, PAFAH1B2 inh)
Cc1ccc(CNC(=S)Nc2ccc(OC(F)F)cc2C)cc1	none
CCCCC(CC)CNC(=O)CN(C)S(=O)(=O)c1cccc2nsnc12 (stereo not drawn)	PAFAH1B2 inh 25
CC1CCN(C(=O)CCNS(=O)(=O)c2ccc(Cl)cc2)CC1	none
O=c1oc2ccccc2c(Nc2cc3ccccc3cc2O)c1[N+](=O)[O-]	pPAFAH FP inh 27
COc1ccc([C@H]2CC(=O)C=C(c3ccc(Cl)c(C(F)(F)F)c3)C2)cc1OC	none
O=C(O)c1ccccc1C(=O)N(Cc1ccccc1)Cc1ccccc1	none
C#CCOCCOCCOCCNc1nc(N2CCN(C(=O)CCCCCCCCCCNC(=O)[C@H](CO)n3cc(CCCCCN)nn3)CC2)nc(N2CCN(C(=O)CCCCCCCCCCNC(=O)[C@H](CCCN=C(N)N)n3cc(C[C@@H](C)CC)nn3)CC2)n1	none (no result: PAFAH1B3 FP inh, DAGLB inhibitor, PAFAH2 FP inh, ATG4B inhibitor, PAFAH1B2 inh)
O=C1Nc2cccnc2N(C(=O)CCl)c2ccccc21	none
Cn1c(N)c(S(=O)(=O)N2CCN(Cc3ccccc3)CC2)c(=O)n(C)c1=O	none
CCOc1ccc(C(=O)Nc2ccc(N3CCN(C(C)=O)CC3)cc2)cc1[N+](=O)[O-]	none
COc1ccc(CN2C(=O)c3ccccc3C2C(=O)NC2CCC(C)CC2)c(OC)c1 (stereo not drawn)	PAFAH1B2 inh 26
O=C(CCCN1C(=O)C(c2ccccc2)Oc2cccnc21)Nc1ccccc1Cl (stereo not drawn)	none
